Values joined by “and” are separate entries in the source; they are usually repeats but may differ in a detail not shown here. Equal entries are not always repeated. Records with an inconclusive call do not appear. Some compounds were tested as several samples or in several runs, with calls that do not always agree. Active and inactive are the calls of the source. Unless noted, calls come from the whole dose curve. Where a SMILES comes first, the peptide text is derived from it.
Key:
[1] = biological target: Estrogen receptor (Homo sapiens) (UniProt P03372); assay: qHTS assay for small molecule agonists of estrogen receptor alpha signaling (AID 588514);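 note: 0% = vehicle only and 100% = reference agonist; nearly all actives have a fitted effect of over 70% in size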
In short: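 Reporter-gene assay. […] controls beta-lactamase in HEK 293 GripTite cells; after 18 hrs with compound, CCF4 substrate is added for 2 hrs and fluorescence is read.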

[2] = biological target: Bile acid receptor (Homo sapiens) (UniProt Q96RI1); assay: qHTS assay for small molecule antagonists of farnesoid X receptor signaling (AID 588526); note: potency is the fitted concentration of half-maximal effect; for activity change, negative = inhibition: % is set by controls: 0 for no effect and ±100 for the full control effect
In short: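 Antagonist mode: titrated compounds tested against chenodeoxycholic acid stimulation (normalized to 50 uM CDCA and DMSO) in GeneBLAzer HEK293T cells for 16 h. Beta-lactamase read by CCF4 fluorescence; IC50 from Hill fits.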

[3] = biological target: Glucocorticoid receptor (Homo sapiens) (UniProt P04150); assay: qHTS assay for small molecule antagonists of glucocorticoid receptor signaling (AID 588533; active = well fitted inhibition curve with a large enough effect in the signal ratio, with a control signal flat, not every such curve was filed as active; the % refers to the signal ratio; note: potency is the fitted concentration of half-maximal effect)
In short: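 Antagonist-mode qHTS: compound titrations added to GRE-bla HeLa cells, then dexamethasone 2 nM final; 18 h, 37 C. CCF4 FRET fluorescence normalized to dexamethasone and DMSO; IC50 from Hill fit.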

[4] = qHTS assay for small molecule agonists of retinoid X receptor alpha signaling (AID 588544); settings: HEK293T RXRa-UAS-bla, beta-lactamase reporter, 18 h; 530 nm emission; note: potency is the fitted concentration of half-maximal effect;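 for activation: 0% = DMSO basal wells and 100% = reference agonist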
[5] = biological target: Retinoic acid receptor RXR-alpha (Homo sapiens) (UniProt P19793); assay: as above
[6] = qHTS assay for small molecule antagonists of retinoid X receptor alpha signaling (AID 588546; active = well fitted inhibition curve with a large enough effect in the signal ratio, with a control signal flat, not every such curve was filed as active; the % refers to the signal ratio; note: potency is the fitted concentration of half-maximal effect); settings: HEK293T RXRa-UAS-bla, beta-lactamase ratio, antagonist mode; measured here: W530 green channel, cytotoxicity proxy
In short: (§1)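 Beta-lactamase reporter inhibition, read as CCF4 fluorescence ratio (ex 405, em 460/530 nm) after 2 h at RT. HEK293T UAS-bla cells, 2500/well, were stimulated with 9-cis-RA at 500 or 100 nM final alongside test compound for 18 h at 37 C.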

[7] = biological target: Retinoic acid receptor RXR-alpha (Homo sapiens) (UniProt P19793); assay: as above; settings: HEK293T RXRa-UAS-bla, beta-lactamase ratio, antagonist mode
In short: as §1

[8] = biological target: Thyroid hormone receptor beta (Homo sapiens) (UniProt P10828); assay: qHTS assay for small molecule antagonists of thyroid hormone receptor beta signaling (AID 588547; active = well fitted inhibition curve with a large enough effect in the signal ratio, with a control signal flat, not every such curve was filed as active; the % refers to the signal ratio;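 note: cells stimulated with 0.4 nM T3 agonist during compound exposure; % is set by controls: 0 for no effect and ±100 for the full control effect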); settings: TR-UAS-bla HEK293, beta-lactamase ratio, antagonist mode, 18 h
In short: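 TR-UAS-bla GripTite HEK293 cells in 2% charcoal/dextran FBS medium; compounds 0.59 nM to 92 uM with T3 at 0.4nM final, 18 h at 37 C. Beta-lactamase read by CCF4 fluorescence (460/530 nm); Hill fits gave IC50 and efficacy.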

[9] = qHTS assay for small molecule activators of the nuclear factor-kappa B (NF-kB) signaling pathway (AID 651749; active = well fitted activation curve with a large enough effect in the signal ratio; the % refers to the signal ratio; note: potency is the fitted concentration of half-maximal effect; for activation: % of control where 0% means no effect); settings: NF-kB-bla ME-180 cells, beta-lactamase FRET ratio, 16 h; activation: stronger effect = higher value
In short: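 Incubation lasted 16 hr at 37C in 5% CO2 after 23 nL compound addition to ME-180 NF-kB-bla cells. Activation appears as beta-lactamase-mediated FRET loss.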

[10] = biological target: Nuclear receptor subfamily 1 group I member 2 (Rattus norvegicus) (UniProt Q9R1A7); assay: qHTS assay for small molecule activators of the rat pregnane X receptor (rPXR) signaling pathway (AID 651751; call rule not given here; note: 0% is about no effect); settings: rPXR reporter cells, luciferase (One-Glo), 24 h
[11] = biological target: Peroxisome proliferator-activated receptor delta (Homo sapiens) (UniProt Q03181); assay: qHTS assay for small molecule antagonists of peroxisome proliferator-activated receptor delta signaling (AID 588535; active = well fitted inhibition curve with a large enough effect in the signal ratio, with a control signal flat, not every such curve was filed as active; the % refers to the signal ratio)
In short: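 Cells were seeded at 4000 per well in assay medium containing 2% charcoal/dextran FBS and held 5 hrs at 37 C. Compounds were then added for 18 hrs. CCF4 substrate was applied for 2 hrs at room temperature before fluorescence reading.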

[12] = biological target: Vitamin D3 receptor (Homo sapiens) (UniProt P11473); assay: qHTS assay for small molecule antagonists of vitamin D receptor signaling (AID 588541); note: potency is the fitted concentration of half-maximal effect
In short: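 VDR-UAS-bla HEK293T cells in 2% charcoal-stripped FBS were stimulated with 1-alpha,25-dihydroxyvitamin D3 (3 nM final) plus compound for 16 h at 37 C. The beta-lactamase CCF4 readout was normalized to 50 nM agonist and DMSO, and Hill fits gave IC50.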

[13] = qHTS assay for small molecule activators of the human pregnane X receptor (PXR) signaling pathway (AID 720659; call rule not given here; note: 0% is about no effect)
[14] = NFAT Signaling Pathway (AID 444; active = well fitted curve in either direction with a large enough effect, not every such curve was filed as active;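 note: carbachol stimulus at about its EC50 of 1 µM final; % is set by controls: 0 for no effect and ±100 for the full control effect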); settings: Jurkat NFAT-bla M1, carbachol, beta-lactamase ratio, 5 h; at 17.2 µM (top of the series) unless noted
In short: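 Jurkat cells with NFAT-driven β-lactamase reporter and co-expressed M1 receptor, stimulated with carbachol (final 1 uM, ~EC50), compound titration, 5 h at 37 °C. CCF4 loaded 1 h at RT; 460/530 nm ratio gave %activity and AC50.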

[15] = Stat Signaling Pathway (AID 446; active = well fitted curve in either direction with a large enough effect, not every such curve was filed as active;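 note: ME-180 cervical cancer cells given 40 pM IL-6 alongside compound; SIE-controlled beta-lactamase reporter measured as 460/530 nm FRET emission ratio; % is set by controls: 0 for no effect and ±100 for the full control effect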)
In short: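 ME-180 SIE-bla cells; overnight plating; cpd + IL-6 40 pM, 5 h, 37 C; LiveBLAzer 2.5 h RT; 460/530 nm emission ratio. Normalized to 300 pM IL-6 and 125 nM JAK inhibitor controls.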

[16] = biological target: 3',5'-cyclic-AMP phosphodiesterase 4B (Homo sapiens) (UniProt Q07343); assay: qHTS Assay for Inhibitors of PDE-IV (AID 607; active = well fitted activation curve with a large enough effect in the main read-out, with a control signal flat, not every such curve was filed as active; note: % of control where 0% means no effect)
In short: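 ACTOne HEK293 cells carry a modified cAMP-gated CNG channel and express endogenous PDE4; plated 1000 cells/well, compounds up to 22.9 uM final. Membrane-potential dye fluorescence (ex 535/em 590) was read; parental cells received 10 uM forskolin + 100 uM RO 20-1724.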

[17] = biological target: Bile acid receptor (Homo sapiens) (UniProt Q96RI1); assay: qHTS assay for small molecule agonists of farnesoid X receptor signaling (AID 588527); settings: HEK293T FXR-UAS-bla, beta-lactamase ratio, 16 h; activation: stronger effect = higher value; note: potency is the fitted concentration of half-maximal effect;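 for activation: 0% = vehicle basal and 100% = reference agonist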
In short: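 FXR-UAS-bla HEK293T, 10% dialyzed FBS; cpds up to 92 uM titration, 16 h 37 C; CCF4 dye 2 h RT; fluorescence. Normalized to chenodeoxycholic acid 100 uM (100%) and DMSO (0%); Hill fit gives EC50, efficacy.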

Sequence of Vitamin D3 receptor (Homo sapiens) (P11473 whole entry, looked up): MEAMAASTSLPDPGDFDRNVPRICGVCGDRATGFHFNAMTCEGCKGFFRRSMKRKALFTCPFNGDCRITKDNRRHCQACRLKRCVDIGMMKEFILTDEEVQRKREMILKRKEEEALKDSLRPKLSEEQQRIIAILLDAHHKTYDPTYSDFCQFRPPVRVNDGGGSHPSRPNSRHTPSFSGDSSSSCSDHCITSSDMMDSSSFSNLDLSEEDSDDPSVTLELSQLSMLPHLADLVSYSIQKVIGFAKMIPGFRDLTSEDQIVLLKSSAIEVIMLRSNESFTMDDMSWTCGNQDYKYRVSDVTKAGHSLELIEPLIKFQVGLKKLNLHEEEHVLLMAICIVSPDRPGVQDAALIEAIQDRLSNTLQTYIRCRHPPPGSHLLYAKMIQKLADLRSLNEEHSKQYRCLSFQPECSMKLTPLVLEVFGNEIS
Sequence of Peroxisome proliferator-activated receptor delta (Homo sapiens) (Q03181 whole entry, looked up): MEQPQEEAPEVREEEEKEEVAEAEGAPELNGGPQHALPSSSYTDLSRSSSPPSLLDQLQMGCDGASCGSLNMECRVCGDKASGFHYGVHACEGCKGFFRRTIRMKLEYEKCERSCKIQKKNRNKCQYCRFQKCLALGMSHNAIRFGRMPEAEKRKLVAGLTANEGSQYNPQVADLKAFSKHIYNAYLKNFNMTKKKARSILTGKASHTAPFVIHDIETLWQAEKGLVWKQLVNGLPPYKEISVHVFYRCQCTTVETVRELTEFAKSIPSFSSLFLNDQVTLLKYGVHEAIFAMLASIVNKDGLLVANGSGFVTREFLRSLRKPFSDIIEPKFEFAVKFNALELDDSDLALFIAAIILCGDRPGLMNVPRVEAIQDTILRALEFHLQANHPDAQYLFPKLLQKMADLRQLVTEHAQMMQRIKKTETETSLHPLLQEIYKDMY
Sequence of Nuclear receptor subfamily 1 group I member 2 (Rattus norvegicus) (Q9R1A7 whole entry, looked up): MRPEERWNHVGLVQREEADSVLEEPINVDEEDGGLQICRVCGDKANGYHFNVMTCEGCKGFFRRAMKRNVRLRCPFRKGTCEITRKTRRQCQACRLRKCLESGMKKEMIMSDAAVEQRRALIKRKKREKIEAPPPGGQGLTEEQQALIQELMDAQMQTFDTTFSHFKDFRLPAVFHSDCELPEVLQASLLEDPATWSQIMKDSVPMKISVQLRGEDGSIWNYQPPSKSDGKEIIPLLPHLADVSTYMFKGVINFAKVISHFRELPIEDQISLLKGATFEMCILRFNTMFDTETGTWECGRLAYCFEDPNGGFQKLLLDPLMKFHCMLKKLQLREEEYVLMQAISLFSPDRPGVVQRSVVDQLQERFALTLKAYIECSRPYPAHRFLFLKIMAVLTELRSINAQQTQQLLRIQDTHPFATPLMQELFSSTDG
Sequence of Thyroid hormone receptor beta (Homo sapiens) (P10828 whole entry, looked up): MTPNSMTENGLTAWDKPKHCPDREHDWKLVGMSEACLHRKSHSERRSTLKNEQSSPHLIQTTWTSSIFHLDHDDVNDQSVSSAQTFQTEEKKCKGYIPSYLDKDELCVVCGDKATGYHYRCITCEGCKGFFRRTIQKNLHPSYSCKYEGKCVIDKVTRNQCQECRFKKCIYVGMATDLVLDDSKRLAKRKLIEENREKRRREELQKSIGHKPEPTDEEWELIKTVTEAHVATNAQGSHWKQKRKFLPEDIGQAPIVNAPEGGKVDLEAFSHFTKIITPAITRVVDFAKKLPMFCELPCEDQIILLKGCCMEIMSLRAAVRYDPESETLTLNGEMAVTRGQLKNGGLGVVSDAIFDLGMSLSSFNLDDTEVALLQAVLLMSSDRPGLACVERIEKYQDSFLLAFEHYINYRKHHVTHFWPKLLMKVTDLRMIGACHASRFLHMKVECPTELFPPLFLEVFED
Sequence of Glucocorticoid receptor (Homo sapiens) (P04150 whole entry, looked up): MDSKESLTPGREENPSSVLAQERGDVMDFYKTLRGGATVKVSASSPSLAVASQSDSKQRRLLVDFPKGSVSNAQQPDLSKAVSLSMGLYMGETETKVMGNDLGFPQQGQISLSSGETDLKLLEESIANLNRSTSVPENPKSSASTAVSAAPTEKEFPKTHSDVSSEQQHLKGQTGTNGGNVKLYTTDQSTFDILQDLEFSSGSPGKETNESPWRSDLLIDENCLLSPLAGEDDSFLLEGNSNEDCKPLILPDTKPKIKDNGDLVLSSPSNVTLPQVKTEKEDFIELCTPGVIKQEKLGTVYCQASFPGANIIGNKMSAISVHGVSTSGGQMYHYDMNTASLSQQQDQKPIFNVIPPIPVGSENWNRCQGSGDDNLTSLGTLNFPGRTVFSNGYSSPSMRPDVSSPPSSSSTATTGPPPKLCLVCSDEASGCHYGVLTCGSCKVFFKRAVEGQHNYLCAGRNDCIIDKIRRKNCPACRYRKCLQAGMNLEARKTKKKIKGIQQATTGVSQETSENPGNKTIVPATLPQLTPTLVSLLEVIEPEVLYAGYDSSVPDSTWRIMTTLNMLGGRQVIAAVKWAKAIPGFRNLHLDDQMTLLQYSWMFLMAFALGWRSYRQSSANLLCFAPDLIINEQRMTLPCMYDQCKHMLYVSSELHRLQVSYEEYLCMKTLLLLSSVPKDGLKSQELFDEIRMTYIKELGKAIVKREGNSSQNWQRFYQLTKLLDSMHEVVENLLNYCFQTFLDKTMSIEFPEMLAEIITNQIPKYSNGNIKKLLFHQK
Sequence of Bile acid receptor (Homo sapiens) (Q96RI1 whole entry, looked up): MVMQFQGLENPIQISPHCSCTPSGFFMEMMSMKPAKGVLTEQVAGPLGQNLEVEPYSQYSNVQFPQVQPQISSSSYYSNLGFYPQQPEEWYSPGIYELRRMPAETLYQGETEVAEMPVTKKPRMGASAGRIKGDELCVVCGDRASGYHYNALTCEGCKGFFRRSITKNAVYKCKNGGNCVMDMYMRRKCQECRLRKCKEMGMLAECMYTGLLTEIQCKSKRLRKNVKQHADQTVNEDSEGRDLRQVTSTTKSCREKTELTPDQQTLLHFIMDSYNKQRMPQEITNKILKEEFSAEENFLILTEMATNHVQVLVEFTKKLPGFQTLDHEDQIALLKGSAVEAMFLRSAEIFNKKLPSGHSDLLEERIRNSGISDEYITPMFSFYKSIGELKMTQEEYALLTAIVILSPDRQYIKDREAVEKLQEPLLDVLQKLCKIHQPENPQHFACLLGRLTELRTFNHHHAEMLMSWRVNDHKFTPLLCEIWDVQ
Sequence of Estrogen receptor (Homo sapiens) (P03372 whole entry, looked up): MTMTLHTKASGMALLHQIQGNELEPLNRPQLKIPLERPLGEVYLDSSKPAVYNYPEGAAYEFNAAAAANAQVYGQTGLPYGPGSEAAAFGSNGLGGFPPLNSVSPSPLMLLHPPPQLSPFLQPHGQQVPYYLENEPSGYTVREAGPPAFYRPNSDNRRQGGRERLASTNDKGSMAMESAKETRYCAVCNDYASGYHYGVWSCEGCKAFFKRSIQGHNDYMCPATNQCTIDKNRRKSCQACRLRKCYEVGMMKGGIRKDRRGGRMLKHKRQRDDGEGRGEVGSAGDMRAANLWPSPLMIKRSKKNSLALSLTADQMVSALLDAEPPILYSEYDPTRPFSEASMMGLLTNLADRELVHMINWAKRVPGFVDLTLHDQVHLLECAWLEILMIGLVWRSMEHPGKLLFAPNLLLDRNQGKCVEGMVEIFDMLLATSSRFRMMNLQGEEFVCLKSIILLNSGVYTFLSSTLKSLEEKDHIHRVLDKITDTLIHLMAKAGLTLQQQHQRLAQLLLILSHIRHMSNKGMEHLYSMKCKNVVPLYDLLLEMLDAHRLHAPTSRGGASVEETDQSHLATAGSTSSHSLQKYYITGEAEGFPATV
Sequence of Retinoic acid receptor RXR-alpha (Homo sapiens) (P19793 whole entry, looked up): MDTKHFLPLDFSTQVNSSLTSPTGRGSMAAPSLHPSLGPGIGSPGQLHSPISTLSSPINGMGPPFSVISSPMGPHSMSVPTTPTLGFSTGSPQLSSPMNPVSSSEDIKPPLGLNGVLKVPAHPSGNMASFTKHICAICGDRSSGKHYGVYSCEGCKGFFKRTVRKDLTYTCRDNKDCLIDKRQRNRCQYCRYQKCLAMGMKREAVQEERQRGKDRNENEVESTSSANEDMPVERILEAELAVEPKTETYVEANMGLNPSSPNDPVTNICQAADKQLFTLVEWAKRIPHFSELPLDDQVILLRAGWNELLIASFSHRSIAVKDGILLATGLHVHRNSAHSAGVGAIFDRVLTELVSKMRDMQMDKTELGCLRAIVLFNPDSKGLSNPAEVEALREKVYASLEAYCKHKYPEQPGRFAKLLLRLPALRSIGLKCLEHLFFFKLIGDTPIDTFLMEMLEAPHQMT
Sequence of 3',5'-cyclic-AMP phosphodiesterase 4B (Homo sapiens) (Q07343 whole entry, looked up): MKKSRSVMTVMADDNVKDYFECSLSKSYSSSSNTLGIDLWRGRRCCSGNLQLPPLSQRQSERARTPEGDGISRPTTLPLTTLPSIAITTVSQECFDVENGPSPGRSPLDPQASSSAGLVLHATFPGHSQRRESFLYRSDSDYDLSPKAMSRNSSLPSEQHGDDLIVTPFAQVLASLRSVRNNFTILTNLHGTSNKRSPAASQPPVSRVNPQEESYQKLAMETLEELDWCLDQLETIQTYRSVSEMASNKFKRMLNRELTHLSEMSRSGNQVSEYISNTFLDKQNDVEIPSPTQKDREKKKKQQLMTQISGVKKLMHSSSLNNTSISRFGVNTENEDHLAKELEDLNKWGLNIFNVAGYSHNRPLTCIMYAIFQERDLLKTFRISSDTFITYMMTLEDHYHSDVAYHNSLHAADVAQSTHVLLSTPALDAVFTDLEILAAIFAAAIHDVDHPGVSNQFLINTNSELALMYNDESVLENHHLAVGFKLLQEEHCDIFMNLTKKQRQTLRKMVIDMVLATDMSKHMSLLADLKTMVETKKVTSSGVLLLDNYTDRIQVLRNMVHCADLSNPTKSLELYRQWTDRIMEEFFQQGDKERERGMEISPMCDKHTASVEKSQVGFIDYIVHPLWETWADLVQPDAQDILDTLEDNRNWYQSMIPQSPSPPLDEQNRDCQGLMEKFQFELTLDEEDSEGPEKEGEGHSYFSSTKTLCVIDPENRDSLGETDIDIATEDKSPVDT

## O=C(O)C1C(C(=O)O)C2(Cl)C(Cl)=C(Cl)C1(Cl)C2(Cl)Cl (centres undefined)
[1]
  Potency: inactive
[2]
  Potency: inactive
[3]
  Potency: inactive
[4]
  max response: -3.38%
[5]
  Potency: inactive
[6]
  max response: -3.5%
[7]
  max response: -12.3% (inactive)
[8]
  activity change % (negative = inhibition): -20.8% (inactive)
[9]
  activation: 0.511% (inactive)
[10]
  max response: 0.252% (inactive)

## O=C(CCl)c1ccccc1
[3]
  Potency: 39.8 µM (active) and inactive
[11]
  Potency: inactive
[12]
  Potency: 35.5 µM (active) and inactive
[6]
  max response: -13.4%
[7]
  max response: 9.61% (inactive)
[9]
  activation: 0.721% (inactive)
[10]
  max response: -5.24% (inactive) and -3.68% (inactive)
[13]
  outcome: inactive

## CC(C)CC(C)Nc1ccc(Nc2ccccc2)cc1 (centres undefined)
[6]
  max response: -4.53%
[7]
  max response: -33.2% (inactive)

## Cn1c(O)c(C(=O)c2ccccc2Cl)c(=O)n(C)c1=O
[14]
  activity change, negative = inhibition: 6.46% (inactive)
[15]
  outcome: inactive

## C[C@@H]1CC[C@@]2(OC1)O[C@H]1[C@@H](O)[C@H]3[C@@H]4CC[C@H]5C[C@@H](O[C@@H]6O[C@H](CO)[C@H](O[C@@H]7O[C@H](CO)[C@@H](O)[C@H](O[C@@H]8OC[C@@H](O)[C@H](O)[C@H]8O)[C@H]7O[C@@H]7O[C@H](CO)[C@@H](O)[C@H](O[C@@H]8O[C@H](CO)[C@@H](O)[C@H](O)[C@H]8O)[C@H]7O)[C@H](O)[C@H]6O)[C@H](O)C[C@]5(C)[C@H]4CC[C@]3(C)[C@H]1[C@@H]2C
[13]
  outcome: inactive

## C[C@@H]1O[C@@H](O[C@H]2C[C@@H](O)[C@]3(CO)[C@@H]4[C@@H](O)C[C@]5(C)[C@H](C6=CC(=O)OC6)CC[C@@]5(O)[C@H]4CC[C@@]3(O)C2)[C@H](O)[C@H](O)[C@@H]1O
[14]
  activity change, negative = inhibition: -76.4% [at 38 µM] (active)
[16]
  outcome: inactive

## COCC(C)OC(=O)c1c(N)n(Cc2ccco2)c2nc3ccccc3nc12 (centres undefined)
[14]
  activity change, negative = inhibition: 10.7% (inactive)
[15]
  outcome: inactive

## [CH3][Hg][Cl]
[3]
  Potency: 11.2 µM (active)
[12]
  Potency: 3.16 µM (active)
[6]
  max response: -30.3%
[7]
  Potency: 2.24 µM (active)

## Nc1ccccc1C(=O)OCCc1ccccc1
[3]
  Potency: inactive
[12]
  Potency: inactive
[6]
  max response: -8.78%
[7]
  max response: -9.65% (inactive)
[8]
  activity change % (negative = inhibition): -14.2% (inactive)
[9]
  activation: 0.217% (inactive)
[13]
  outcome: inactive

## O=C1C2(Cl)C3(Cl)C4(Cl)C(Cl)(Cl)C5(Cl)C3(Cl)C1(Cl)C5(Cl)C24Cl (centres undefined)
[17]
  activation: 1.21% (inactive) and 8.36% (inactive)
[3]
  Potency: 39.8 µM (active)
[12]
  Potency: 39.8 µM (active) and inactive
[9]
  activation: 4.98% (inactive)

## Oc1c(Br)c(Br)c(Br)c(Br)c1Br
[2]
  Potency: 28.2 µM (active)
[3]
  Potency: 39.8 µM (active)
[13]
  outcome: inactive

## CCCCCCCCn1sccc1=O
[1]
  Potency: inactive
[17]
  activation: 6.4% (inactive)
[3]
  Potency: inactive
[12]
  Potency: 22.4 µM (active)
[9]
  activation: -0.619% (inactive) and -1.03% (inactive)

## Oc1cc2c(cc1O)[C@H]1c3ccccc3CN[C@@H]1CC2
[14]
  activity change, negative = inhibition: -4.87% [at 38 µM] (inactive)
[15]
  outcome: inactive
[16]
  outcome: inactive

## C(=NC1CCCCC1)=NC1CCCCC1
[1]
  Potency: inactive
[2]
  Potency: inactive
[17]
  activation: 1.63% (inactive)
[12]
  Potency: inactive
[8]
  activity change % (negative = inhibition): -20.1% (inactive) and -3.06% (inactive)
[9]
  activation: 0.442% (inactive) and -0.633% (inactive)
[10]
  max response: 0.443% (inactive) and 0.275% (inactive)
[13]
  outcome: inactive

## c1ccc2cc3c(cc2c1)-c1cccc2cccc-3c12
[17]
  Potency: 3.16 µM (active)
[4]
  max response: 21%
[5]
  Potency: 2.82 µM (active)
[9]
  Potency: 7.08 µM (active) and 4.47 µM (active)
[10]
  max response: 5.83% (inactive) and 4.65% (inactive)

## Clc1ccc(C(c2ccc(Cl)cc2)C(Cl)Cl)cc1
[1]
  Potency: inactive
[17]
  activation: 3.84% (inactive)
[11]
  Potency: inactive
[4]
  max response: -1.02%
[5]
  Potency: inactive
[8]
  activity change % (negative = inhibition): -7.83% (inactive) and -28.4% (inactive)

## Cc1c(N=Cc2c(O)n(CCc3ccc(F)cc3)c(=O)[nH]c2=O)c(=O)n(-c2ccccc2)n1C
[15]
  outcome: inactive

## N#CSCSC#N
[17]
  activation: 17.3% (inactive)

## COP(=O)(OC)O/C(=C\Cl)c1cc(Cl)c(Cl)cc1Cl
[1]
  Potency: inactive
[17]
  activation: -2.88% (inactive)
[8]
  activity change % (negative = inhibition): 2.4% (inactive)
[10]
  max response: 1.57% (inactive)

## O=[N+]([O-])C(Br)Br
[11]
  Potency: inactive
[12]
  Potency: inactive
[4]
  max response: -3.79%
[5]
  Potency: inactive
[6]
  max response: -6.12%
[7]
  max response: 3.78% (inactive)
[8]
  activity change % (negative = inhibition): 4.06% (inactive)
[10]
  max response: 1.81% (inactive)
[13]
  outcome: inactive

## CC(C)C[C@H](NC(=O)[C@@H]1CCCN1C(=O)[C@@H](N)Cc1ccc(O)cc1)C(=O)NCC(N)=O (H-YPLG-NH2)
[14]
  activity change, negative = inhibition: 14.8% (inactive)
[15]
  outcome: inactive

Reference: PubChem BioAssay (NCATS)
